# Screens: PubChem BioAssay, several laboratories
# Compounds with a hit are over-represented: about 22% of the library has one in this group of screens.
# Measles CPE = compounds protecting cells from measles virus cytopathic effect, primary screen, measles RdRp inhibitor project, single point, MLSMR library, absorbance; protection (pct of control), % at 4 µM; 1.5% of 140,000 active; Measles virus-infected cells, CPE protection; in the data active means protection mostly above about 24%, no sharp cut-off; inactive means mostly below about 26%
# CYP2C9 inhib = blockers of cytochrome P450 2C9 activity – biochemical, luminescence, ADME assay, primary screen; CYP2C9 Supersomes, luciferin-H conversion; inhibition, % at 5 µM; AID 777, 2007; 20% of 96,000 active;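 active means blocking of liver enzyme CYP2C9 beyond about 50% at 5 µM, limit read from the data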
# Target sequence (P11712 whole entry, looked up): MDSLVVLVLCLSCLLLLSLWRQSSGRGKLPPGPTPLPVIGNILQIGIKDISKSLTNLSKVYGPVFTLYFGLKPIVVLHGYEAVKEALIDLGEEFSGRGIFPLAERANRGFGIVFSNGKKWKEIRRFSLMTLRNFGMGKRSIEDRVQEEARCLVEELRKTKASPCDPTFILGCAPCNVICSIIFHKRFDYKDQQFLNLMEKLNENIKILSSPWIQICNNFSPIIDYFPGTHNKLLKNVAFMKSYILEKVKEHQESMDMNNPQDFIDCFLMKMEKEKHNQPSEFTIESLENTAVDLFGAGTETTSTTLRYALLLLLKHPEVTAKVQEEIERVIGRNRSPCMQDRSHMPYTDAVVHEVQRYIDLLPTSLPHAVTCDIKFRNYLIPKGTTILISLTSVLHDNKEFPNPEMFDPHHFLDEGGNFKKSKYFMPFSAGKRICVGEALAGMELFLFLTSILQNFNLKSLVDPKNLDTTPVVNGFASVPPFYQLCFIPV
# CYP2C9 activ = human CYP2C9 activators, primary screen, biochemical, luminescence | Cytochrome P450 2C9 (Homo sapiens), P11712 | recombinant CYP2C9, luciferin-H conversion; active compounds read high; factor 1 = untreated enzyme, 0 = blocked | activation factor at 5 µM | 1.4% of 96,000 active | AID 1024, 2008;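 active means activation factor of 2 or more for CYP2C9 at a 5 µM dose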
# CYP2C19 inh = blockers of cytochrome P450 2C19 activity – biochemical, luminescence, ADME assay, primary screen; CYP2C19 Supersomes, luciferin-H EGE luminescence, 30 min; inhibition, % at 5 µM; 21% of 96,000 active; AID 778, 2007; P33261;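 active means CYP2C19 inhibition above a set limit at 5 µM in the primary screen, cut at about 50% in these data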
# CYP2C19 activ = human CYP2C19 activators, primary screen, biochemical, luminescence; Cytochrome P450 2C19 (Homo sapiens), P33261; AID 1025, 2008; recombinant CYP2C19, luciferin-H EGE luminescence; active compounds read high; 0 = fully inhibited enzyme, 1 = untreated enzyme; activation factor at 5 µM; 96,000 tested, under 10 active;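 active means activation factor of at least 2 at 5 µM in the primary screen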
# A number is an active result; 0 = inactive; - = no result shown.
SMILES,Measles CPE,CYP2C9 inhib,CYP2C9 activ,CYP2C19 inh,CYP2C19 activ
O=C(CCCN1C(=O)c2ccccc2C1=O)NCCC1=CCCCC1,0,62,0,0,0
Cc1ccc(/C=C2/NC(=O)N(c3ccccc3)C2=O)o1,0,0,0,68,0
CN(Cc1ccccc1)S(=O)(=O)c1ccc(NC(=O)C2CCCO2)cc1 (centres undefined),0,55,0,0,0
CC(C)n1nc(C(=O)Oc2cccc(Cl)c2Cl)c2ccccc2c1=O,0,-,-,-,-
Cc1nn(C(C)(C)C)c(OC(=O)c2ccc(Br)o2)c1Sc1ccccc1,0,0,0,73.8,0
Fc1ccccc1CSc1nc2ncc(Br)cc2[nH]1,0,78.2,0,87.1,0
O=[n+]1c2c(n([O-])c3c1CCCC3)CCCCC2,0,0,0,0,0
CC1CCN(CC(=O)Nc2sc3c(c2C#N)CCC3)CC1,0,56.2,0,0,0
O=C(NCc1ccco1)c1cc2nc(-c3cccs3)cc(C(F)(F)F)n2n1,0,56,0,0,0
O=C(NCCN1CCN(c2ccccc2)CC1)C1CCCN(S(=O)(=O)c2cnc[nH]2)C1 (centres undefined),0,0,0,0,0
Cc1c(Cl)ccc(S(=O)(=O)N2CCN=C2c2ccccc2)c1Cl,0,-,-,-,-
Cc1ccccc1Nc1nc(CSc2nnc(-c3ccoc3C)n2C)cs1,0,88,0,86,0
c1ccc2c(Cn3ccnc3)c[nH]c2c1,0,84.3,0,86.0,0
Oc1ccc(C=Nc2ccc3ncccc3c2)c(O)c1,0,0,0,56,0
O=C(O)c1ccc(COCC(F)(F)C(F)F)o1,0,0,0,0,0
N#Cc1c(/N=C/c2ccccc2)oc(-c2ccccc2)c1-c1ccccc1,0,-,-,-,-
COc1ccc(/C=N/NC(=O)CSCC(=O)Nc2ccccc2)cc1OC,0,0,0,0,0
COc1ccc2c(C)cc(N3CCN(c4ccc(F)cc4)CC3)nc2c1,0,0,2.3,83.0,0
COc1ccc(C(CNC(=O)c2ccc3c(c2)C(=O)N(CCC(C)C)C3=O)N2CCOCC2)cc1 (centres undefined),0,88,0,88,0
COc1ccc(C(=O)Nc2ccc(SC(F)F)cc2)cc1,0,-,-,-,-
CC(C)C1C(C#N)=C(N)SC(N)=C1C#N,0,0,0,67.9,0
COc1ccc(CNC(=O)c2cc(-c3ccc(OC)c(OC)c3)on2)cc1,0,0,0,0,0
O=C(CSc1nc2ccccc2c(=O)[nH]1)c1ccccc1,0,-,-,-,-
CCCC(=O)N(c1ccc(OCC)cc1)C1C=CS(=O)(=O)C1 (centres undefined),0,0,0,63,0
COc1ccc(NC(=O)CSC2=C(C#N)C(c3ccco3)C3=C(CCCC3=O)N2)c(OC)c1 (centres undefined),0,85,0,93,0
SMILES,Measles CPE,CYP2C9 inhib,CYP2C9 activ,CYP2C19 inh,CYP2C19 activ
Fc1ccccc1Cn1nnc2c(-n3ccnc3)ncnc21,0,91,0,99,0
c1ccc(-c2csc(N3CCN(c4ccccn4)CC3)n2)cc1,0,0,0,0,0
COc1c(Cl)cc(Cl)cc1C(=O)n1nc(C)cc1C,0,-,-,-,-
CC(C)[C@H](NC(=O)c1ccccc1)C(=O)OCC(=O)N1CC2(C)CC1CC(C)(C)C2 (some centres undefined),0,-,-,-,-
COc1cccc(C2CC(c3ccccc3OC)n3nc(N)nc3N2)c1 (centres undefined),0,0,0,63,0
COC(=O)c1ccccc1NC(=O)c1cc([N+](=O)[O-])nn1Cc1ccccc1,0,-,-,-,-
COc1ccc(N2C(N)=C(C#N)C(c3cccnc3)C3=C2CC(C)(C)CC3=O)cc1 (centres undefined),0,56,0,0,0
Cc1c(NC(=S)Nc2ccccc2C(F)(F)F)cccc1[N+](=O)[O-],41.4,-,-,-,-
CCCn1nc(-c2nnc(-c3ccc(C)c(C)c3)o2)c2ccccc2c1=O,0,0,0,0,0
COc1ccc(-c2cc(C(F)(F)F)nc(S(C)(=O)=O)n2)cc1,0,0,0,0,0
COc1ccc(CC(=O)Oc2cc(C)[nH]c(=O)c2[N+](=O)[O-])cc1,0,-,-,-,-
Cc1cc(Cl)ccc1OCCCC(=O)N1CCN(C(=O)c2ccco2)CC1,0,0,0,65,0
N#Cc1cc2sc3nc4ccccc4n3c2cc1C#N,0,0,0,0,0
COc1cc(N(C(=O)Cc2cccs2)C(C(=O)NC2CCCCC2)c2cccc(OC)c2OC)ccc1-n1cnnn1 (centres undefined),0,-,-,-,-
CCCc1nnc(NC(=O)c2c(O)c3cccc4c3n(c2=O)CCC4)s1,-,0,0,0,0
CCn1c2ccccc2c2nnc(SCC(N)=O)nc21,0,0,0,0,0
CC(=O)c1c(C(C)=O)c(C)n(-c2ccc(C)c(NC(=O)c3ccccc3Cl)c2)c1C,0,0,0,0,0
CCOc1ccccc1NC(=O)CSc1nnc(CNC(=O)COc2ccc(Cl)cc2)o1,0,0,2,0,0
COc1ccc(NC(=O)C2CCC(CNc3c(N4CCC(C)CC4)c(=O)c3=O)CC2)cc1OC (centres undefined),0,0,0,0,0
COCCn1c(C)cc(C(=O)CN2C(=O)NC3(CCCCCCC3)C2=O)c1C,0,0,3.9,0,0
O=c1c2ccccc2c(C=NCCO)c(O)n1-c1ccccc1,0,0,0,0,0
Cc1ccc(C)c(S(=O)(=O)c2c(N)n(/N=C/c3ccco3)c3nc4ccccc4nc23)c1,0,85.7,0,63.0,0
Cn1c(=O)c(C(=O)CN2CCc3ccccc32)c(N)n(Cc2ccccc2)c1=O,0,-,-,-,-
CCOC(=O)C(CC)(CC)/C(C)=N/NC(=O)CC#N,0,0,0,72,0
CCOc1cc(C)cc2oc(=O)cc(-c3ccccc3)c12,0,54.8,0,0,0
SMILES,Measles CPE,CYP2C9 inhib,CYP2C9 activ,CYP2C19 inh,CYP2C19 activ
O=C(CCc1nc(-c2ccccc2)c(-c2ccccc2)o1)OCc1ccc(Br)cc1,0,80.8,0,58.2,0
COCCNS(=O)(=O)c1cc(OC)c(Cl)cc1Cl,0,0,0,68.3,0
Cc1ccc(/C=N\NC(=O)C2CN(S(=O)(=O)c3ccccc3)CCN2S(=O)(=O)c2ccccc2)cc1 (centres undefined),0,-,-,-,-
COCCCNS(=O)(=O)c1ccc(S(=O)(=O)N2CCCC2)cc1,0,0,0,0,0
Cc1ccc(C)c(CSc2nnc(CCN)o2)c1,0,74,0,90,0
COc1ccc(/C=C/C(=O)NCc2cccnc2)cc1,0,-,-,-,-
O=C(CSc1nnc(-c2ccc3c(c2)OCCO3)o1)N1CCCC1,0,0,0,0,0
O=C(COC(=O)c1cccc(S(=O)(=O)N2CCc3ccccc32)c1)Nc1ccc(Cl)cn1,35,-,-,-,-
